Assay results published in the supplement of paper PMC12494721.
Counter-ions that a name gives are not always drawn.

Assays:
Conditions in all cases: incubation time: 27 h, anaerobic, 37 °C;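 for the amine columns active = adjusted P below 0.05 in both replicates with a change the same way and a mean fold change under 0.8 or over 1.25; inactive = the rest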
[1] = system: Clostridium sporogenes DSM 1664; test: growth (OD595) fold change vs plate DMSO controls (fold change (ratio)); higher = more growth
Summary of the method: (§1)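 After 27 h at 37 °C under anaerobic conditions, 96-well cultures in mGAM were shaken and read at 595 nm. The readings were blank-subtracted, corrected for compound background using 20 µM compound solutions in water, and converted to OD with a calibration factor of 5. Growth is defined as the fold change over the median of DMSO controls on each plate. Fold changes above 1.5 were set to NA, and each value is the mean of 2 biological replicates.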

[2] = system: Escherichia coli IAI1; test: as above
Summary of the method: as §1

[3] = system: Klebsiella aerogenes DSM 30053; test: as above
Summary of the method: as §1

[4] = system: Ruminococcus gnavus DSM 108212; test: as above
Summary of the method: as §1

[5] = system: Klebsiella aerogenes DSM 30053; test: fold change of Histamine concentration vs plate DMSO controls (fold change (ratio)); higher = more amine produced, active = hit call of the paper (significant change in both replicates, either direction)
Summary of the method: (§2)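 Each value is the fold change relative to DMSO-only wells on the same plate. Four gut bacterial strains were grown anaerobically in mGAM at 37 °C for 27 h in 80 µL wells, starting at OD 0.1 before a 1:1 dilution, with compounds at 20 µM final (sweeteners 50 µM). Whole cultures were extracted with cold acetonitrile/methanol containing 0.1% formic acid, centrifuged, and amines were quantified by LC–triple-quadrupole MS (dynamic MRM) against external calibration curves with within-batch drift correction. Values are means of 2 biological replicates.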

[6] = system: Clostridium sporogenes DSM 1664; test: fold change of Tryptamine concentration vs plate DMSO controls (fold change (ratio)); higher = more amine produced, active = hit call of the paper (significant change in both replicates, either direction)
Summary of the method: as §2

[7] = system: Ruminococcus gnavus DSM 108212; test: as above
Summary of the method: as §2

[8] = system: Escherichia coli IAI1; test: fold change of Putrescine concentration vs plate DMSO controls (fold change (ratio)); higher = more amine produced, active = hit call of the paper (significant change in both replicates, either direction)
Summary of the method: as §2

[9] = system: Klebsiella aerogenes DSM 30053; test: as above
Summary of the method: as §2

[10] = system: Escherichia coli IAI1; test: fold change of Cadaverine concentration vs plate DMSO controls (fold change (ratio)); higher = more amine produced, active = hit call of the paper (significant change in both replicates, either direction)
Summary of the method: as §2

[11] = system: Klebsiella aerogenes DSM 30053; test: as above
Summary of the method: as §2

[12] = system: Ruminococcus gnavus DSM 108212; test: fold change of 2-Phenylethylamine concentration vs plate DMSO controls (fold change (ratio)); higher = more amine produced, active = hit call of the paper (significant change in both replicates, either direction)
Summary of the method: as §2

`CCCc1cc(C(N)=S)ccn1` [Prothionamide] (20 µM) was tested, and the growth [1] was 1.09, the growth [2] was 1.15 and the growth [3] was 0.999. For the same compound, the growth [4] was 0.999, the “fold change of Histamine concentration” value [5] was 1.01 (inactive) and the “fold change of Tryptamine concentration” value [6] was 0.998 (inactive). The “fold change of Tryptamine concentration” value [7] was 0.977 (inactive), the “fold change of Putrescine concentration” value [8] was 1.18 (inactive) and the “fold change of Putrescine concentration” value [9] was 0.982 (inactive). For the same compound, the “fold change of Cadaverine concentration” value [10] was 1.01 (inactive), the “fold change of Cadaverine concentration” value [11] was 0.999 (inactive) and the “fold change of 2-Phenylethylamine concentration” value [12] was 0.946 (inactive).
`O=C(O)c1cc(=O)c2c(OCC(O)COc3cccc4oc(C(=O)O)cc(=O)c34)cccc2o1` [Cromolyn disodium salt] (20 µM) was tested, and the growth [1] was 1.06, the growth [2] was 1.05 and the growth [3] was 1.02. The growth [4] was 1.11, the “fold change of Histamine concentration” value [5] was 0.943 (inactive) and the “fold change of Tryptamine concentration” value [6] was 0.983 (inactive). For the same compound, the “fold change of Tryptamine concentration” value [7] was 1.04 (inactive), the “fold change of Putrescine concentration” value [8] was 0.994 (inactive) and the “fold change of Putrescine concentration” value [9] was 0.96 (inactive). The “fold change of Cadaverine concentration” value [10] was 0.99 (inactive), the “fold change of Cadaverine concentration” value [11] was 0.979 (inactive) and the “fold change of 2-Phenylethylamine concentration” value [12] was 1.06 (inactive).
With `Cc1ncc(C[n+]2csc(CCO)c2C)c(N)n1` [Thiamine hydrochloride] (20 µM) the growth [1] was 0.972, the growth [2] was 0.961 and the growth [3] was 1.01. For the same compound, the growth [4] was 1.14, the “fold change of Histamine concentration” value [5] was 0.968 (inactive) and the “fold change of Tryptamine concentration” value [6] was 1.06 (inactive). The “fold change of Tryptamine concentration” value [7] was 0.914 (inactive), the “fold change of Putrescine concentration” value [8] was 1.01 (inactive) and the “fold change of Putrescine concentration” value [9] was 0.998 (inactive). The “fold change of Cadaverine concentration” value [10] was 1.01 (inactive), the “fold change of Cadaverine concentration” value [11] was 1.01 (inactive) and the “fold change of 2-Phenylethylamine concentration” value [12] was 0.868 (inactive).
Compound `CC(C)(C)NCC(O)c1ccc(O)c(CO)c1` (configuration not stated) [Salbutamol] (20 µM) has a growth [1] of 1.05, a growth [2] of 0.99 and a growth [3] of 1.03. The growth [4] was 0.843, the “fold change of Histamine concentration” value [5] was 1.08 (inactive) and the “fold change of Tryptamine concentration” value [6] was 0.999 (inactive). The “fold change of Tryptamine concentration” value [7] was 1.03 (inactive), the “fold change of Putrescine concentration” value [8] was 1.04 (inactive) and the “fold change of Putrescine concentration” value [9] was 1.02 (inactive). The “fold change of Cadaverine concentration” value [10] was 1 (inactive), the “fold change of Cadaverine concentration” value [11] was 0.998 (inactive) and the “fold change of 2-Phenylethylamine concentration” value [12] was 1.03 (inactive).
Work on `O=C(NCCNCC(O)COc1ccc(O)cc1)N1CCOCC1` (configuration not stated) [Xamoterol hemifumarate] (20 µM) yielded a growth [1] of 1.1, a growth [2] of 0.989 and a growth [3] of 0.983. The growth [4] was 1, the “fold change of Histamine concentration” value [5] was 1.06 (inactive) and the “fold change of Tryptamine concentration” value [6] was 0.992 (inactive). For the same compound, the “fold change of Tryptamine concentration” value [7] was 0.889 (inactive), the “fold change of Putrescine concentration” value [8] was 1.03 (inactive) and the “fold change of Putrescine concentration” value [9] was 1.03 (inactive). For the same compound, the “fold change of Cadaverine concentration” value [10] was 1 (inactive), the “fold change of Cadaverine concentration” value [11] was 0.986 (inactive) and the “fold change of 2-Phenylethylamine concentration” value [12] was 0.868 (inactive).
In the case of `N=C(N)NCc1cccc(I)c1` [Iobenguane sulfate] (20 µM), the growth [1] is reported as 0.944, the growth [2] is reported as 0.983 and the growth [3] is reported as 0.971. For the same compound, the growth [4] was 0.721, the “fold change of Histamine concentration” value [5] was 0.89 (inactive) and the “fold change of Tryptamine concentration” value [6] was 1 (inactive). The “fold change of Tryptamine concentration” value [7] was 1.08 (inactive), the “fold change of Putrescine concentration” value [8] was 0.949 (inactive) and the “fold change of Putrescine concentration” value [9] was 0.914 (inactive). The “fold change of Cadaverine concentration” value [10] was 1.04 (inactive), the “fold change of Cadaverine concentration” value [11] was 1.1 (inactive) and the “fold change of 2-Phenylethylamine concentration” value [12] was 1.09 (inactive).
`C[C@@H](O)[C@H]1C(=O)N2C(C(=O)O)=C(S[C@@H]3CN[C@H](CNS(N)(=O)=O)C3)[C@H](C)[C@H]12` [Doripenem monohydrate] (20 µM) showed a growth [1] of 0, a growth [2] of 0.00243 and a growth [3] of 0.281. For the same compound, the growth [4] was 0.0314, the “fold change of Histamine concentration” value [5] was 0.193 (active) and the “fold change of Tryptamine concentration” value [6] was 0.0168 (active). For the same compound, the “fold change of Tryptamine concentration” value [7] was 0.0858 (active), the “fold change of Putrescine concentration” value [8] was 0.954 (inactive) and the “fold change of Putrescine concentration” value [9] was 0.467 (active). The “fold change of Cadaverine concentration” value [10] was 2.1 (active), the “fold change of Cadaverine concentration” value [11] was 1.08 (inactive) and the “fold change of 2-Phenylethylamine concentration” value [12] was 0.0567 (active).
In the case of `C[C@@H](c1ncncc1F)[C@](O)(Cn1cncn1)c1ccc(F)cc1F` [Voriconazole] (20 µM), the growth [1] is reported as 0.883, the growth [2] is reported as 0.997 and the growth [3] is reported as 1.02. For the same compound, the growth [4] was 0.932, the “fold change of Histamine concentration” value [5] was 0.988 (inactive) and the “fold change of Tryptamine concentration” value [6] was 1.07 (inactive). The “fold change of Tryptamine concentration” value [7] was 1.01 (inactive), the “fold change of Putrescine concentration” value [8] was 1.02 (inactive) and the “fold change of Putrescine concentration” value [9] was 0.999 (inactive). The “fold change of Cadaverine concentration” value [10] was 0.988 (inactive), the “fold change of Cadaverine concentration” value [11] was 1 (inactive) and the “fold change of 2-Phenylethylamine concentration” value [12] was 0.991 (inactive).
`OC[C@H]1O[C@@H](c2ccc(Cl)c(Cc3ccc(O[C@H]4CCOC4)cc3)c2)[C@H](O)[C@@H](O)[C@@H]1O` [Empagliflozin] (20 µM) gave a growth [1] of 1.04, a growth [2] of 1 and a growth [3] of 1. For the same compound, the growth [4] was 0.989, the “fold change of Histamine concentration” value [5] was 0.998 (inactive) and the “fold change of Tryptamine concentration” value [6] was 1.05 (inactive). For the same compound, the “fold change of Tryptamine concentration” value [7] was 0.872 (inactive), the “fold change of Putrescine concentration” value [8] was 1.02 (inactive) and the “fold change of Putrescine concentration” value [9] was 0.986 (inactive). The “fold change of Cadaverine concentration” value [10] was 1.02 (inactive), the “fold change of Cadaverine concentration” value [11] was 0.974 (inactive) and the “fold change of 2-Phenylethylamine concentration” value [12] was 0.83 (inactive).
With `CC(C)NC(=N)NC(=N)Nc1ccc(Cl)cc1` [Proguanil hydrochloride] (20 µM) the growth [1] was 0.986, the growth [2] was 0.955 and the growth [3] was 0.964. For the same compound, the growth [4] was 0.969, the “fold change of Histamine concentration” value [5] was 1.06 (inactive) and the “fold change of Tryptamine concentration” value [6] was 1.04 (inactive). For the same compound, the “fold change of Tryptamine concentration” value [7] was 1.03 (inactive), the “fold change of Putrescine concentration” value [8] was 1.09 (inactive) and the “fold change of Putrescine concentration” value [9] was 0.997 (inactive). The “fold change of Cadaverine concentration” value [10] was 0.868 (inactive), the “fold change of Cadaverine concentration” value [11] was 0.979 (inactive) and the “fold change of 2-Phenylethylamine concentration” value [12] was 1.02 (inactive).
`CN1CCCC(n2nc(Cc3ccc(Cl)cc3)c3ccccc3c2=O)CC1` (configuration not stated) [Azelastine hydrochloride] (20 µM) was tested, and the growth [1] was 1.05, the growth [2] was 1.05 and the growth [3] was 0.95. For the same compound, the growth [4] was 0.57, the “fold change of Histamine concentration” value [5] was 1.13 (inactive) and the “fold change of Tryptamine concentration” value [6] was 0.963 (inactive). For the same compound, the “fold change of Tryptamine concentration” value [7] was 0.943 (inactive), the “fold change of Putrescine concentration” value [8] was 1.03 (inactive) and the “fold change of Putrescine concentration” value [9] was 1.03 (inactive). The “fold change of Cadaverine concentration” value [10] was 1.01 (inactive), the “fold change of Cadaverine concentration” value [11] was 0.976 (inactive) and the “fold change of 2-Phenylethylamine concentration” value [12] was 0.937 (inactive).
